# According to PubChem BioAssay:
# Active and inactive are the calls of the source.
# Assays:
# [1] = optical density shifts of acrAB sulA E. coli – strain DRC41, OD650, 48 h, E. coli filamentation inducer project, primary screen (AID 1152); details: higher = more signal, called active from +8 up or from −8 down;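 further: E. coli MC1000 strain DRC41 lacking acrAB efflux pump and sulA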
# [2] = probe aLefty1 binding on compound microarray – biochemical, small-molecule microarray, 635/667 nm fluorescence, primary screen (AID 1153); details: higher = more signal;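 further: score merges spot fluorescence with signal-to-noise ratio from the scanned slide images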
# [3] = plasmodial surface anion channel blockers, osmotic lysis – cell-based, P. falciparum Indochina, OD700, 1 h, primary screen (AID 1154); details: P. falciparum Indochina infected RBC osmotic lysis, higher = more signal, called active from +8 up or from −8 down
# [4] = plasmodial surface anion channel blockers, osmotic lysis – cell-based, P. falciparum Indochina, OD700, 2 h, primary screen (AID 1155);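 further: lysis reports solute entry through the parasite surface anion channel PSAC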; details: P. falciparum Indochina infected erythrocytes, higher = more signal, called active from +8 up or from −8 down
# [5] = changes in parasitized red cell lysis, either direction – P. falciparum Indochina, OD700, 3 h, PSAC antagonist project, primary screen (AID 1156); details: P. falciparum-infected erythrocytes, osmotic lysis, higher = more signal, called active from +8 up or from −8 down
# [6] = plasmodial surface anion channel blockers, osmotic lysis – cell-based, P. falciparum Indochina, OD700, 18 h, primary screen (AID 1157); details: P. falciparum Indochina infected erythrocytes, osmotic lysis OD700, 18 h; higher = more signal, called active from +8 up or from −8 down
# [7] = S6 kinase pathway phospho-S6 level changes – cell-based, A549, cytoblot, luminescence, serum-stimulated, primary screen (AID 1158); details: 5 h, higher = more signal;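 further: serum-stimulated A549 lung adenocarcinoma cells; signal is phosphorylated S6 detected by cytoblot immunostaining with HRP secondary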
# [8] = molecular target: NADPH oxidase 2 (Homo sapiens) (UniProt P04839); assay: compounds shifting NOX2 Amplex Red fluorescence – cell-based, HEK293-NOX2, PMA-stimulated, NOX inhibitor project, primary screen (AID 1159); details: 45 min, higher = more signal, called active from +8 up or from −8 down; further: test concentration not given here
# Sequence of NADPH oxidase 2 (Homo sapiens) (P04839 whole entry, looked up): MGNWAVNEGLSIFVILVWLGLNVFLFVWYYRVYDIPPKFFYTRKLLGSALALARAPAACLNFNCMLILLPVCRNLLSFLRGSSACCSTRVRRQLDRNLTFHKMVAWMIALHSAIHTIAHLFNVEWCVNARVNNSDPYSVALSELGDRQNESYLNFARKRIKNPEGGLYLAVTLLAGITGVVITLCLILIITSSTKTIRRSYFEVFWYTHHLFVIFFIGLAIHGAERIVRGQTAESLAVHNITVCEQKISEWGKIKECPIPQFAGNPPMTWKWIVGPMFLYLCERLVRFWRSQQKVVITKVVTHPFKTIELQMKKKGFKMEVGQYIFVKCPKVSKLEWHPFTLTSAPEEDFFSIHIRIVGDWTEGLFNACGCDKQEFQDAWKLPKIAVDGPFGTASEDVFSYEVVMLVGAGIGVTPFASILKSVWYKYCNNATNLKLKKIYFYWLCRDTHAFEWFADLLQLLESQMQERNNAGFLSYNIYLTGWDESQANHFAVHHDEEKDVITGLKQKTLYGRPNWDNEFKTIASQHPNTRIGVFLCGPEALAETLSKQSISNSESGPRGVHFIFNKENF
# [9] = molecular target: NADPH oxidase 4 (Homo sapiens) (UniProt Q9NPH5); assay: compounds shifting NOX4 Amplex Red fluorescence – cell-based, HEK293-NOX4, tetracycline-induced, NOX inhibitor project, primary screen (AID 1160); details: HEK293-NOX4, Amplex Red H2O2 fluorescence, 45 min; higher = more signal, called active from +8 up or from −8 down
# Sequence of NADPH oxidase 4 (Homo sapiens) (Q9NPH5 whole entry, looked up): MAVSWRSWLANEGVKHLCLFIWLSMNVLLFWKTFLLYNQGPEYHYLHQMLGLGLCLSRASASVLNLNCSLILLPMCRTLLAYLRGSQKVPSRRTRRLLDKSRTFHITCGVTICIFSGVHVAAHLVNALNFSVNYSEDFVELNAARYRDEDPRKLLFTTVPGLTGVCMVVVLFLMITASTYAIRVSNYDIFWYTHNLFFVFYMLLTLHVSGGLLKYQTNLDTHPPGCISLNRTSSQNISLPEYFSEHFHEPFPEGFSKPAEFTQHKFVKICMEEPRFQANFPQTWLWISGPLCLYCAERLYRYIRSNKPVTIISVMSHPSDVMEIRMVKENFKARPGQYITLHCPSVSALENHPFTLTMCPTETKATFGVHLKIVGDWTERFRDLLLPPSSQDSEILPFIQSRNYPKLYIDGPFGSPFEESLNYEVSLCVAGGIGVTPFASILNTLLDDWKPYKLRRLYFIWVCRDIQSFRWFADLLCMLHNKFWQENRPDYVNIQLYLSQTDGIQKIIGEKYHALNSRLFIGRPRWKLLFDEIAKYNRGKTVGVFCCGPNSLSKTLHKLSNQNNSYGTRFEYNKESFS
# [10] = molecular target: NADPH oxidase 5 (Homo sapiens) (UniProt Q96PH1); assay: compounds shifting NOX5 Amplex Red fluorescence – cell-based, HEK293-NOX5, NOX inhibitor project, primary screen (AID 1161); details: HEK293-NOX5, ionomycin, 45 min, higher = more signal
# Sequence of NADPH oxidase 5 (Homo sapiens) (Q96PH1 whole entry, looked up): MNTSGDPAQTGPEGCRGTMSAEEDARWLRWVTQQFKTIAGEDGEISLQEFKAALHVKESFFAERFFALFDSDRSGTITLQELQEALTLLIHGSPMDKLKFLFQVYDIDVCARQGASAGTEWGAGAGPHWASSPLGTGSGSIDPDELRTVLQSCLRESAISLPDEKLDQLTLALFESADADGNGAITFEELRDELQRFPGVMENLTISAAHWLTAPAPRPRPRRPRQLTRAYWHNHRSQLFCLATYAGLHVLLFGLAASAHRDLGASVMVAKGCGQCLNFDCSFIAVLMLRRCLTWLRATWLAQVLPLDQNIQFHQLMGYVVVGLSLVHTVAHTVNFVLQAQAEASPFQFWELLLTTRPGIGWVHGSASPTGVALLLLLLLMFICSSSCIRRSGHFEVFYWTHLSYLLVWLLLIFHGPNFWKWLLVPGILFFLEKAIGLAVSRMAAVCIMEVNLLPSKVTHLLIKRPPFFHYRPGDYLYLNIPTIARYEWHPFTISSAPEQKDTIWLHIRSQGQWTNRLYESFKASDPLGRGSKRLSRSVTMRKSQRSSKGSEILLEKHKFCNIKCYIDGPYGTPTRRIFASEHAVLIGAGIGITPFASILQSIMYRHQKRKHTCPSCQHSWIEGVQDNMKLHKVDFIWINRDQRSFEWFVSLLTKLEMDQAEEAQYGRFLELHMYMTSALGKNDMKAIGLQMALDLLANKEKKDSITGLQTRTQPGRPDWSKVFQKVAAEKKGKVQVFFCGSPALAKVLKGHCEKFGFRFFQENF
# [11] = compound effects on lung adenocarcinoma cell viability – A549, calcein-AM fluorescence, 48 h, basal, profiling panel (AID 1162); details: higher = more signal; further: test concentration not given here
# [12] = compound effects on differentiated 3T3-L1 adipocyte viability – cell-based, 3T3-L1 adipocytes, calcein-AM fluorescence, 48 h, basal, profiling panel (AID 1163); details: 3T3-L1 adipocytes viability, higher = more signal; further: test concentration not given here
# [13] = compound effects on hepatocellular carcinoma cell viability – HepG2, calcein-AM fluorescence, 48 h, basal, profiling panel (AID 1164); details: higher = more signal; further: test concentration not given here
# [14] = compound effects on multiple myeloma cell viability – MM1S, calcein-AM fluorescence, 48 h, basal, profiling panel (AID 1165); details: higher = more signal;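 further: viability of MM1S multiple myeloma cells under basal unstimulated conditions; test concentration not given here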
# [15] = calcein-AM signal in unstimulated myeloma cells – cell-based, calcein-AM fluorescence, 48 h, PK04 Diversity Set, profiling panel (AID 1166); details: RPMI8226 myeloma viability, higher = more signal;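 further: cells grown under basal conditions without added stimulus; test concentration not given here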
# [16] = JC-1 mitochondrial signal, unstimulated HepG2 cells – cell-based, JC-1 fluorescence, 24 h, 100 nL compound, profiling panel (AID 1167); details: HepG2 mitochondrial potential, higher = more signal; further: test concentration not given here
# [17] = JC-1 mitochondrial signal, unstimulated adipocytes – cell-based, JC-1 fluorescence, 3T3-L1 adipocytes, 24 h, 100 nL compound, profiling panel (AID 1168); details: JC-1 mitochondrial fluorescence, higher = more signal, called active from +8 up or from −8 down; further: test concentration not given here
# [18] = JC-1 mitochondrial signal, unstimulated myeloma cells – cell-based, JC-1 fluorescence, RPMI8226, 24 h, 100 nL compound, profiling panel (AID 1169); details: JC-1 mitochondrial potential fluorescence, higher = more signal; further: test concentration not given here
# [19] = JC-1 mitochondrial signal, unstimulated MM1S myeloma – cell-based, JC-1 fluorescence, 24 h, 100 nL compound, profiling panel (AID 1170); details: MM1S mitochondrial potential, higher = more signal; further: test concentration not given here
# [20] = resazurin metabolic signal in A549 cells – cell-based, resazurin fluorescence, 24 h, PK04 Diversity Set, profiling panel (AID 1171); details: A549 viability, higher = more signal, called active from +8 up or from −8 down; further: test concentration not given here
SMILES,z-score [1],composite z-score [2],z-score [3],z-score [4],z-score [5],z-score [6],z-score [7],z-score [8],z-score [9],z-score [10],z-score [11],z-score [12],z-score [13],z-score [14],z-score [15],z-score [16],z-score [17],z-score [18],z-score [19],z-score [20]
NC(=O)NCC#Cc1ccc2c(c1)[C@]1(C(=O)N2)[C@H](C(=O)N2CCN(c3ncccn3)CC2)[C@H]2C(=O)O[C@H](c3ccccc3)[C@H](c3ccccc3)N2[C@@H]1c1ccc(OCCO)cc1,0.682 (inactive),0.309,5.91 (inactive),1.66 (inactive),-0.015 (inactive),0.689 (inactive),-0.24,1.44 (inactive),1.1 (inactive),1.12,0.0404,-0.33,-1.12,-0.444,0.86,-1.95,1.54 (inactive),-0.504,-0.445,0.75 (inactive)
CC1CC/C=C\[C@H]2OC34C=CCN(CCN5CCOCC5)C(=O)[C@H]3N(C(C)CO)C(=O)[C@@H]4C2C(=O)O1 (stereo not given in full),-0.197 (inactive),-0.147,0.77 (inactive),-0.306 (inactive),0.753 (inactive),0.233 (inactive),0.0656,0.801 (inactive),-0.323 (inactive),1.58,0.956,-0.491,1.2,1.29,-0.143,0.602,0.225 (inactive),0.0954,-0.722,-0.387 (inactive)
NC(=O)[C@H]1[C@@H]2C(=O)O[C@@H](c3ccccc3)[C@@H](c3ccccc3)N2[C@@H](c2ccc(O)cc2)[C@]12C(=O)Nc1ccc(C#CC3=CCCCC3)cc12,-1.35 (inactive),0.145,3.07 (inactive),1.45 (inactive),0.28 (inactive),1.4 (inactive),-0.425,1.18 (inactive),0.425 (inactive),0.563,-1.8,0.741,-3.91,-3.33,-4.54,-3.68,-2.09 (inactive),-1.16,-1.32,-0.3 (inactive)
C=CCNC(=O)[C@H]1[C@@H]2C(=O)O[C@@H](c3ccccc3)[C@@H](c3ccccc3)N2[C@@H](c2ccc(OCCO)cc2)[C@]12C(=O)Nc1ccc(C#CCNC(N)=O)cc12,-0.0661 (inactive),0.0809,2.59 (inactive),1.36 (inactive),1.42 (inactive),0.563 (inactive),0.326,1.91 (inactive),0.286 (inactive),-0.621,0.292,1.63,-0.529,-1.41,-0.062,-1.11,-0.657 (inactive),-0.0816,0.938,-0.805 (inactive)
CC(C)OC(=O)CC(=O)CC(O)c1ccc([N+](=O)[O-])cc1 (stereo not given),-0.314 (inactive),0.0509,1.92 (inactive),0.586 (inactive),0.0451 (inactive),0.438 (inactive),-0.243,0.0696 (inactive),0.66 (inactive),0.39,1.78,-0.228,0.714,0.772,0.159,0.775,0.377 (inactive),-0.121,-0.359,-0.741 (inactive)
Cc1cccc([C@H]2C[C@H]3C(Br)=C[C@@H]2C(=O)[C@]32CO2)c1,-0.227 (inactive),-0.147,0.969 (inactive),0.323 (inactive),0.463 (inactive),0.06 (inactive),0.209,0.7 (inactive),-0.00866 (inactive),-0.854,-0.798,0.0171,-1.24,-3.14,-2.72,-0.565,0.404 (inactive),-0.837,-0.262,-0.581 (inactive)
COCCCNC(=O)[C@@]1(c2ccc([N+](=O)[O-])cc2)CC(=O)N(CC23CC4CC(CC(C4)C2)C3)[C@@H]1c1ccc(CO)cc1I,-0.355 (inactive),0.082,24 (active),8.65 (active),2.5 (inactive),2.31 (inactive),-0.0623,2.08 (inactive),-1.02 (inactive),-0.233,-1.28,-0.64,-2.75,-3.75,-4.35,2.16,-1.23 (inactive),-1.02,-1.81,-2.76 (inactive)
CN(C)C(=O)[C@@]1(Cc2ccccc2N=[N+]=[N-])N=C(c2ccc(OCCCO)cc2)O[C@H]1c1ccccc1,-0.369 (inactive),0.465,25.7 (active),12.4 (active),2.85 (inactive),1.94 (inactive),-0.482,-3.93 (inactive),0.711 (inactive),-2.45,-1.85,0.574,-0.954,-2.99,-3.67,0.517,0.0738 (inactive),-1.25,-1.67,-2.2 (inactive)
C=CCC(OC(C)=O)[C@@H]1[C@@H](N(Cc2ccc(-c3ccccc3)cc2)C(=O)c2ccc(C)cc2)c2cc(OCCCO)ccc2N1C(=O)Cc1ccc2ccccc2c1 (stereo not given in full),2.43 (inactive),-0.0011,-0.0828 (inactive),-0.66 (inactive),-1.45 (inactive),-0.938 (inactive),1.23,-1.68 (inactive),0.934 (inactive),1.62,1.35,0.844,0.769,0.697,0.922,3.38,0.144 (inactive),-0.0998,1.14,0.887 (inactive)
CCOC(=O)C[C@H]1[C@H](OC(=O)c2ccc(-c3ccccc3)cc2)[C@@H](NC(=O)Cc2ccc(OC)cc2)c2cc(OCCCO)ccc2N1C(=O)Cc1ccc(OC)cc1,1.07 (inactive),-0.0348,4.29 (inactive),0.4 (inactive),0.222 (inactive),0.211 (inactive),0.911,0.818 (inactive),-0.868 (inactive),1.52,0.368,0.0052,0.834,0.191,-0.102,2.01,0.262 (inactive),-0.198,-0.128,0.207 (inactive)
O=C1C2C=CC(C(O)c3ccc(I)cc3)N(Nc3ccccc3)C2C(=O)N1c1ccccc1 (stereo not given),-1.11 (inactive),0.437,6.92 (inactive),2.42 (inactive),-0.166 (inactive),1.83 (inactive),-1.21,-1.88 (inactive),-3.86 (inactive),-2.54,0.0685,-0.748,0.1,0.196,-0.311,-2.3,-1.3 (inactive),-0.865,-0.603,-0.393 (inactive)
CC(C)(C)OC(=O)CC[C@]12N=C(c3ccc(OCCCO)cc3)O[C@H]1c1ccccc1N(Cc1ccccc1)C2=O,0.617 (inactive),0.848,27 (active),28.2 (active),4.42 (inactive),2.09 (inactive),0.34,3.89 (inactive),0.102 (inactive),-1.71,0.413,0.709,0.909,-2.74,-4.27,0.0521,1.16 (inactive),-1.2,-0.0831,1.66 (inactive)
O=C1C2C=CC(C(O)c3ccco3)N(Nc3ccccc3)C2C(=O)N1c1ccccc1 (stereo not given),-0.292 (inactive),-0.0302,0.89 (inactive),-0.0044 (inactive),-0.284 (inactive),0.851 (inactive),-0.647,-1.61 (inactive),-2.98 (inactive),-2.52,0.133,-1.03,0.473,0.249,0.458,-0.45,0.255 (inactive),-0.364,-0.267,0.649 (inactive)
C=C[C@@H](C)[C@@H](OC(=O)Nc1ccc(SC)cc1)c1ccc(OCCO)cc1,-0.707 (inactive),-0.156,29.1 (active),20.2 (active),4.42 (inactive),1.9 (inactive),0.241,-1.21 (inactive),-0.0499 (inactive),-0.431,-0.555,0.248,-1.37,-1.08,-0.425,-2.54,-0.75 (inactive),-0.15,-0.434,0.491 (inactive)
CN(C)CCCC[C@@H]1NC(=O)[C@@H]2C[C@H](C(=O)O)[C@H](c3cccc(OCCO)c3)N2C1=O,0.408 (inactive),-0.147,2.07 (inactive),0.2 (inactive),-0.725 (inactive),-0.0176 (inactive),-0.564,1.11 (inactive),0.306 (inactive),1.18,0.0184,0.13,0.201,0.238,0.312,1.05,-0.864 (inactive),-0.804,0.174,0.593 (inactive)
CC=CC(O)C1C=CC2C(=O)NC(=O)C2N1Nc1ccccn1 (stereo not given),-0.576 (inactive),-0.0061,-0.335 (inactive),-0.0554 (inactive),0.0091 (inactive),0.998 (inactive),-0.966,-1.39 (inactive),-1.87 (inactive),-1.74,0.0403,-1.24,-0.154,-0.228,-0.496,0.0853,-0.288 (inactive),0.137,-0.121,-1.14 (inactive)
C=CCC(OC(C)=O)[C@@H]1[C@@H](N(Cc2cccc3ccccc23)C(=O)Cc2ccc(F)cc2)c2cc(OCCCO)ccc2N1C(=O)c1ccc(-c2ccccc2)cc1 (stereo not given in full),0.341 (inactive),0.0184,0.616 (inactive),0.743 (inactive),-0.402 (inactive),-0.278 (inactive),-0.18,0.227 (inactive),0.795 (inactive),1.77,-0.546,0.905,0.111,0.867,-0.61,1.35,-0.389 (inactive),-0.104,0.302,0.736 (inactive)
O=C1C[C@@](C(=O)NCc2ccccc2)(c2ccc([N+](=O)[O-])cc2)[C@@H](c2ccc(CO)cc2I)N1CC12CC3CC(CC(C3)C1)C2,0.832 (inactive),-0.641,8.97 (active),1.41 (inactive),2.53 (inactive),0.301 (inactive),2.5,-1.38 (inactive),-4.29 (inactive),-3.82,-1.84,0.684,-2.67,-2.99,-4.33,0.878,-0.473 (inactive),-1.03,-0.91,-1.63 (inactive)
